# Measured values published in the supplement of paper PMC10723795.
# ± gives the standard deviation of the averaged measurements.
# Test system: RPE1
# Assay: nucleolar normality score relative to DMSO (fraction of DMSO control); RPE1 is a non-cancer human cell line; higher = more normal nucleoli (less nucleolar stress)
# Experimental: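 Selected screen hits were validated in hTERT lines (BJ5TA, CHON-002, RPE1) and cancer lines (DLD1, HCT116). Cells were immunostained for nucleolin and UBF and the nucleolar normality score was measured per field of view, with 4 fields per drug. Scores are normalized to each cell line's own DMSO control. Dose and time are not stated for this panel.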
row,SMILES,nucleolar normality score
1,COC[C@H](NC(=O)c1cnc(C)s1)C(=O)N[C@@H](COC)C(=O)N[C@@H](Cc1ccccc1)C(=O)[C@@]1(C)CO1 [Oprozomib],0.55 ± 0.037
2,CC(C)n1nc(-c2ccc3oc(N)nc3c2)c2c(N)ncnc21 [Sapanisertib],0.405 ± 0.0078
3,COc1cccc2c1C(=O)c1c(O)c3c(c(O)c1C2=O)C[C@@](O)(C(=O)CO)C[C@@H]3O[C@H]1C[C@H](N)[C@H](O)[C@H](C)O1 [Doxorubicin],0.133 ± 0.011
4,CN(C)CCNC(=O)c1cccn2c(=O)c3cc4ccccc4cc3nc12,0.0724 ± 0.012
5,Cc1nc(-c2cn3c(n2)-c2ccc(-c4cnn(C(C)(C)C(N)=O)c4)cc2OCC3)n(C(C)C)n1 [Taselisib],0.376 ± 0.0084
6,CC(C)C[C@H](NC(=O)[C@H](CCc1ccccc1)NC(=O)CN1CCOCC1)C(=O)N[C@@H](Cc1ccccc1)C(=O)N[C@@H](CC(C)C)C(=O)[C@@]1(C)CO1 [Carfilzomib],0.501 ± 0.086
7,CC(C)c1cc(C(=O)N2Cc3ccc(CN4CCN(C)CC4)cc3C2)c(O)cc1O [Onalespib],0.289 ± 0.0093
8,CCc1cnn2c(NCc3ccc[n+]([O-])c3)cc(N3CCCC[C@H]3CCO)nc12 [Dinaciclib],0.268 ± 0.01
9,CN1CC[C@H](c2c(O)cc(O)c3c(=O)cc(-c4ccccc4Cl)oc23)[C@H](O)C1 [Flavopiridol],0.254 ± 0.019
10,C=CCNC1=C2C[C@@H](C)C[C@H](OC)[C@H](O)[C@@H](C)/C=C(\C)[C@H](OC(N)=O)[C@@H](OC)/C=C\C=C(/C)C(=O)NC(=CC1=O)C2=O,0.296 ± 0.014
11,Cc1cnc(CNC(=O)c2c(=O)c3ccc(N4CCCN(C)CC4)nc3n3c2sc2ccccc23)cn1,0.277 ± 0.066
12,CC(C)c1c2cc(-c3ccnc(NC4CCC(NC5CCOCC5)CC4)n3)ccc2nn1C (configuration not stated),0.462 ± 0.015
